Where a name gives a salt, the structure may show the parent alone.
Tested on: Danio rerio larvae (5 dpf)
Experiment: optomotor response to blue moving lines, difference vs DMSO (percentage points (treated minus DMSO)); higher = more of the behaviour than the DMSO vehicle control
Conditions: 10 µM; exposure time: 3 h pre-incubation + 3 h imaging
Description: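 5-dpf wild-type zebrafish larvae were imaged in 96-well plates. They were treated with 190 Tocris FDA-approved drugs at 10 µM (1 µl/ml DMSO) for 3 h before and 3 h during imaging at 28.5 °C, 48 larvae per drug. Automated image analysis gave % time moving and optomotor responses. Values are drug group mean minus DMSO vehicle mean (n=844), in percentage points, for 10 behaviours.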

Row | Compound | optomotor response to blue moving lines
1 | CCCN(CCC)S(=O)(=O)c1ccc(C(=O)O)cc1 [Probenecid] | 2.07
2 | N#C[C@@H]1C[C@@H]2C[C@@H]2N1C(=O)[C@@H](N)C12CC3CC(CC(O)(C3)C1)C2 [Saxagliptin hydrochloride] | -7.01
3 | CN(C)CCc1c[nH]c2ccc(Cn3cncn3)cc12 [Rizatriptan benzoate] | 3.13
4 | CCc1nc(N)nc(N)c1-c1ccc(Cl)cc1 [Pyrimethamine] | 15.9
5 | O=C(O)C[C@H](O)C[C@H](O)/C=C/c1c(C2CC2)nc2ccccc2c1-c1ccc(F)cc1 [Pitavastatin calcium] | 11
6 | CCCCC1=NC2(CCCC2)C(=O)N1Cc1ccc(-c2ccccc2-c2nnn[nH]2)cc1 [Irbesartan] | -14
7 | COc1ccccc1OCCNCC(O)COc1cccc2[nH]c3ccccc3c12 (stereo not given) [Carvedilol] | -0.112
8 | C[C@@H]1C[C@H]2[C@@H]3CCC4=CC(=O)C=C[C@]4(C)[C@@]3(F)[C@@H](O)C[C@]2(C)[C@@]1(O)C(=O)CO [Dexamethasone] | 2.76
9 | CN1CC2c3ccccc3Oc3ccc(Cl)cc3C2C1 (stereo not given) [Asenapine maleate] | -10
10 | CN(C)C(=N)NC(=N)N [Metformin hydrochloride] | 22.6
11 | COCCCOc1cc(C[C@@H](C[C@H](N)[C@@H](O)C[C@H](C(=O)NCC(C)(C)C(N)=O)C(C)C)C(C)C)ccc1OC [Aliskiren hemifumarate] | -5.15
12 | Nc1ncn([C@H]2C[C@H](O)[C@@H](CO)O2)c(=O)n1 [Decitabine] | -0.954
13 | OCc1cc(C(O)CNCCCCCCOCCCCc2ccccc2)ccc1O (stereo not given) [Salmeterol xinafoate] | -3.67
14 | C[C@]12CC[C@@H]3c4ccc(O)cc4C[C@@H](CCCCCCCCC[S+]([O-])CCCC(F)(F)C(F)(F)F)[C@H]3[C@@H]1CC[C@@H]2O (stereo not given in full) | 6.07
15 | CCOC(=O)N1CCC(=C2c3ccc(Cl)cc3CCc3cccnc32)CC1 [Loratidine] | 6.09
16 | NS(=O)(=O)c1cc2c(cc1Cl)NC(C1CC3C=CC1C3)NS2(=O)=O (stereo not given) [Cyclothiazide] | -7.83
17 | O=c1[nH]c(=O)n([C@H]2C[C@H](O)[C@@H](CO)O2)cc1C(F)(F)F [Trifluorothymidine] | 6.73
18 | CC(C)c1ccc2oc3nc(N)c(C(=O)O)cc3c(=O)c2c1 [Amlexanox] | 5.97
19 | CCOc1cc(CC(=O)N[C@@H](CC(C)C)c2ccccc2N2CCCCC2)ccc1C(=O)O [Repaglinide] | -2.55
20 | COc1cc(N)c(Cl)cc1C(=O)NC1CCN(CCCOc2ccc(F)cc2)CC1OC (stereo not given) [Cisapride] | 4.41

Row | Compound | optomotor response to blue moving lines
21 | CC[C@H]1OC(=O)[C@H](C)[C@@H](O[C@H]2C[C@@](C)(OC)[C@@H](O)[C@H](C)O2)[C@H](C)[C@@H](O[C@@H]2O[C@H](C)C[C@H](N(C)C)[C@H]2O)[C@](C)(O)C[C@@H](C)CN(C)[C@H](C)[C@@H](O)[C@]1(C)O [Azithromycin] | -9.61
22 | Cc1cccc(C)c1OCC(C)N (stereo not given) [Mexiletine hydrochloride] | 7.61
23 | CN[C@H]1CC[C@@H](c2ccc(Cl)c(Cl)c2)c2ccccc21 [Sertraline hydrochloride] | -9.96
24 | CC(=O)S[C@@H]1CC2=CC(=O)CC[C@]2(C)[C@H]2CC[C@@]3(C)[C@@H](CC[C@@]34CCC(=O)O4)[C@H]12 [Spironolactone] | 1.86
25 | CC(C)[C@H]1CC[C@H](C(=O)N[C@H](Cc2ccccc2)C(=O)O)CC1 [Nateglinide] | 11.9
26 | COc1ccccc1OCC(O)CN1CCN(CC(=O)Nc2c(C)cccc2C)CC1 (stereo not given) [Ranolazine dihydrochloride] | 13.8
27 | CN(C)CCc1c[nH]c2ccc(C[C@H]3COC(=O)N3)cc12 [Zolmitriptan] | 9.9
28 | OCCN(CCO)c1nc(N2CCCCC2)c2nc(N(CCO)CCO)nc(N3CCCCC3)c2n1 [Dipyridamole] | -5.39
29 | Cc1nc(Nc2ncc(C(=O)Nc3c(C)cccc3Cl)s2)cc(N2CCN(CCO)CC2)n1 [Dasatinib] | -13.1
30 | C[C@@H](O[C@H]1OCCN(Cc2n[nH]c(=O)[nH]2)[C@H]1c1ccc(F)cc1)c1cc(C(F)(F)F)cc(C(F)(F)F)c1 [Aprepitant] | 4.96
31 | Brc1c(NC2=NCCN2)ccc2nccnc12 | 7.07
32 | NS(=O)(=O)c1cc(C(=O)O)c(NCc2ccco2)cc1Cl [Furosemide] | 6.22
33 | NC(=O)OCC(COC(N)=O)c1ccccc1 [Felbamate] | -1.4
34 | O=C1CCc2ccc(OCCCCN3CCN(c4cccc(Cl)c4Cl)CC3)cc2N1 [Aripiprazole] | -0.0385
35 | CC(C)(C(=O)c1cccnc1)c1cccnc1 [Metyrapone] | -8.19
36 | CC(C)(C)NC(=O)[C@@H]1C[C@@H]2CCCC[C@@H]2CN1C[C@@H](O)[C@H](Cc1ccccc1)NC(=O)[C@H](CC(N)=O)NC(=O)c1ccc2ccccc2n1 [Saquinavir mesylate] | -2.78
37 | Cc1cc(C2CCCCC2)n(O)c(=O)c1 [Ciclopirox] | -8.77
38 | CCCCCOC(=O)Nc1nc(=O)n([C@@H]2O[C@H](C)[C@@H](O)[C@H]2O)cc1F [Capecitabine] | 16.5
39 | C[C@H](Cc1cc2c(c(C(N)=O)c1)N(CCCO)CC2)NCCOc1ccccc1OCC(F)(F)F [Silodosin] | 15.7
40 | CCc1c2c(nc3ccc(OC(=O)N4CCC(N5CCCCC5)CC4)cc13)-c1cc3c(c(=O)n1C2)COC(=O)[C@]3(O)CC | 1.97

From the supplement of paper PMC9023506
